Test results published in PubChem BioAssay AID1159580 (chemical genetic matrix, 2015).
In all, about 5,500 compounds went through this assay and about 2,000 (36%) were called active. Inconclusive results (about 18%) are left out. Rule as the data show it: active = normalized growth mostly below about 0.91 (no sharp cut-off); inconclusive = no clear call, values can overlap the other calls; inactive = mostly above about 0.92. This is one part of the list.

Assay: chemical genetic growth profiling, strain panel (AID 1159580);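 also: tested at 20 µM; growth read once vehicle control cultures reached saturation at 30 °C; 1 = growth at the plate median or of vehicle wells; lower values mean less growth of the strain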
Conditions: S. cerevisiae deletion strains, growth OD

Measured: normalized growth

C1CNCCN1
inactive: locus YAL013W, strain DEP1, stronger effect = lower value 1.01 | locus YAL021C, strain ccr4, stronger effect = lower value 0.999 | locus YAL026C, strain drs2, stronger effect = lower value 1.02 | locus YAL030W, strain snc1, stronger effect = lower value 1.01 | locus YBL061C, strain skt5, stronger effect = lower value 1.02 | locus YBR009C, strain hhf1, stronger effect = lower value 1.01 | locus YBR021W, strain FUR4, stronger effect = lower value 0.979 | locus YBR023C, strain chs3, stronger effect = lower value 1.02 | locus YBR171W, strain sec66, stronger effect = lower value 1.02 | locus YBR229C, strain ROT2, stronger effect = lower value 0.997 | locus YBR231C, strain swc5, stronger effect = lower value 0.997 | locus YBR279W, strain paf1, stronger effect = lower value 1.01 | locus YCL011C, strain gbp2, stronger effect = lower value 1.01 | locus YCL016C, strain dcc1, stronger effect = lower value 1.01 | locus YCL029C, strain bik1, stronger effect = lower value 0.997 | locus YCL061C, strain MRC1, stronger effect = lower value 1 | locus YCL069W, strain vba3, stronger effect = lower value 1.01 | locus YCR088W, strain abp1, stronger effect = lower value 1.01 | locus YDL005C, strain med2, stronger effect = lower value 1.02 | locus YDL035C, strain GPR1, stronger effect = lower value 1.01 | locus YDL040C, strain nat1, stronger effect = lower value 1.01 | locus YDL074C, strain BRE1, stronger effect = lower value 1.03 | locus YDL101C, strain DUN1, stronger effect = lower value 1.02 | locus YDL134C, strain PPH21, stronger effect = lower value 1.01 | locus YDL185W, strain tfp1, stronger effect = lower value 1.02 | locus YDL192W, strain arf1, stronger effect = lower value 0.999 | locus YDR001C, strain nth1, stronger effect = lower value 1.01 | locus YDR069C, strain doa4, stronger effect = lower value 1.01 | locus YDR101C, strain arx1, stronger effect = lower value 0.987 | locus YDR137W, strain rgp1, stronger effect = lower value 1.03 | locus YDR150W, strain NUM1, stronger effect = lower value 1 | locus YDR159W, strain sac3, stronger effect = lower value 1.04 | locus YDR162C, strain NBP2, stronger effect = lower value 1.02 | locus YDR195W, strain ref2 1 | locus YDR297W, strain sur2, stronger effect = lower value 1.01 | locus YDR318W, strain mcm21, stronger effect = lower value 0.998 | locus YDR334W, strain swr1, stronger effect = lower value 1.01 | locus YDR335W, strain msn5, stronger effect = lower value 1.01 | locus YDR388W, stronger effect = lower value 0.996 | locus YDR392W, strain spt3, stronger effect = lower value 0.962 | locus YDR502C, strain sam2, stronger effect = lower value 0.999 | locus YEL003W, strain gim4, stronger effect = lower value 1.01 | locus YEL037C, strain rad23, stronger effect = lower value 1.01 | locus YEL061C, strain CIN8 (second series), stronger effect = lower value 1.01 | locus YEL061C, strain CIN8, stronger effect = lower value 1 | locus YER015W, strain faa2, stronger effect = lower value 0.999 | locus YER016W, strain bim1, stronger effect = lower value 0.999 | locus YER110C, stronger effect = lower value 0.988 | locus YER111C, strain swi4, stronger effect = lower value 1.02 | locus YER155C, strain BEM2 (second series), stronger effect = lower value 1 | locus YER155C, strain BEM2, stronger effect = lower value 1.01 | locus YER167W, strain BCK2, stronger effect = lower value 1.01 | locus YFR010W, strain ubp6, stronger effect = lower value 1.01 | locus YGL078C, strain dbp3, stronger effect = lower value 0.99 | locus YGL086W, strain mad1, stronger effect = lower value 0.996 | locus YGL167C, strain pmr1, stronger effect = lower value 1.02 | locus YGL173C, strain kem1, stronger effect = lower value 1.02 | locus YGL227W, strain vid30, stronger effect = lower value 1.01 | locus YGL240W, strain doc1, stronger effect = lower value 1.01 | locus YGL248W, strain PDE1, stronger effect = lower value 1 | locus YGL253W, strain hxk2, stronger effect = lower value 0.992 | locus YGR078C, strain PAC10, stronger effect = lower value 1 | locus YGR135W, strain pre9, stronger effect = lower value 1.01 | locus YGR229C, strain SMI1, stronger effect = lower value 1.02 | locus YGR252W, strain gcn5, stronger effect = lower value 0.948 | locus YHR013C, strain ard1, stronger effect = lower value 1.03 | locus YHR027C, strain rpn1, stronger effect = lower value 1.02 | locus YHR030C, strain SLT2, stronger effect = lower value 1.02 | locus YHR079C, strain IRE1 (second series), stronger effect = lower value 0.988 | locus YHR079C, strain IRE1, stronger effect = lower value 1.03 | locus YHR094C, strain hxt1, stronger effect = lower value 1 | locus YHR129C, strain ARP1, stronger effect = lower value 1.01 | locus YHR142W, strain chs7, stronger effect = lower value 1.02 | locus YHR200W, strain rpn10, stronger effect = lower value 1.01 | locus YIL066C, strain RNR3, stronger effect = lower value 1.01 | locus YIL073C, strain SPO22, stronger effect = lower value 0.983 | locus YIL125W, strain kgd1, stronger effect = lower value 1 | locus YIR030C, strain dcg1, stronger effect = lower value 1 | locus YJL092W, strain hpr5, stronger effect = lower value 1.01 | locus YJL095W, strain BCK1 (second series), stronger effect = lower value 1.02 | locus YJL095W, strain BCK1, stronger effect = lower value 1.01 | locus YJL115W, strain asf1, stronger effect = lower value 1.01 | locus YJL129C, strain trk1, stronger effect = lower value 1.01 | locus YJL134W, strain LCB3, stronger effect = lower value 1.01 | locus YJL154C, strain vps35, stronger effect = lower value 1.02 | locus YJL164C, strain tpk1, stronger effect = lower value 1.01 | locus YJL166W, strain qcr8, stronger effect = lower value 1.02 | locus YJL168C, strain set2, stronger effect = lower value 0.994 | locus YJL187C, strain SWE1 (second series), stronger effect = lower value 1.02 | locus YJL187C, strain SWE1, stronger effect = lower value 1.01 | locus YJR043C, strain POL32, stronger effect = lower value 1.01
